The compounds below were run against Shiga toxin 2 (Escherichia coli O157:H7) (UniProt P09385+P09386) (assay: E. coli 0.157:H7 Shiga Toxin SOP - stx2 screening assay). Conditions: 30 µM.
Type: functional
Parameters: scale not given: direction of the effect not stated beside the values

Row | SMILES | Percent Effect [%]
1 | COc1ccc(NC(C)C(=O)NCCc2cccs2)cc1F (centres undefined) | -24.3
2 | CN(Cc1ccsc1)C(=O)c1cccc(F)c1 | -0.747
3 | COc1ccc(CNCc2c(C)nn(C)c2N2CCOCC2)cc1 | 14.4
4 | CS(=O)(=O)c1ccccc1C(=O)NCCCN1CCc2ccccc2C1 | -24.7

Reference: ChEMBL document CHEMBL3988442, “University of Dundee, Small-Polar-MMV Screening Library” (2021)
